Bioassay records deposited in PubChem BioAssay by The Scripps Research Institute Molecular Screening Center.
GPR151 ag: activators of human GPR151, primary screen, cell-based, PathHunter beta-arrestin, luminescence | activation, % at 11.2 µM | G-protein coupled receptor 151 (Homo sapiens), Q8TDV0 | actives 1% (n = 650,000) | PathHunter beta-arrestin GPR151 cells; in the data active = activation above about 4.9%
Target sequence (Q8TDV0 whole entry, looked up): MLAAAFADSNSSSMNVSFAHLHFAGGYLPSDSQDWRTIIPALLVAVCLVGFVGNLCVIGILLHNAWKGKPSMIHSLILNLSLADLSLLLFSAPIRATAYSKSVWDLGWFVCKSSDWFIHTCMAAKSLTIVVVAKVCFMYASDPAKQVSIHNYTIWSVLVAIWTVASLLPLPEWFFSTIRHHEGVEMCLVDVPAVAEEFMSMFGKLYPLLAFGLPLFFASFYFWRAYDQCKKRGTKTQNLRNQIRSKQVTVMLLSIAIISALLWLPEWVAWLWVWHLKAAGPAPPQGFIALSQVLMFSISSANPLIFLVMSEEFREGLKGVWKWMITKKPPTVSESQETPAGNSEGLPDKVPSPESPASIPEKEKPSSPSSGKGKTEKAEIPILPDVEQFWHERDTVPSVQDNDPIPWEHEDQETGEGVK
FBW7 act: FBW7 E3 ligase activators, primary screen, biochemical, AlphaScreen, human; F-box/WD repeat-containing protein 7 (Homo sapiens), Q969H0; AlphaScreen FBW7–phospho-cyclin E peptide binding, activator screen; normalized activity (activation), % at 26.1 µM; actives 0.13% (n = 650,000); AID 1259310, 2017; in the data active = normalized activity above about 1.9%;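 also: purified mutant Fbw7 with reduced substrate affinity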
TEAD-YAP inh: TEAD-YAP interaction inhibition, primary screen, TEAD-YAP interaction inhibitor project, luminescence, HEK-TIYL cells; TEAD-Gal4/YAP UAS-luciferase luminescence; inhibition, % at 9.12 µM; actives 1.4% (n = 640,000); in the data active = inhibition above about 32%
MITF inh: MITF inhibitors, primary screen, biochemical, AlphaScreen, human. Microphthalmia-associated transcription factor (Homo sapiens), O75030. inhibition, % at 2.6 µM. actives 0.91% (n = 650,000). AlphaScreen MITF homodimerization, bead proximity signal; in the data active = inhibition above about 50%
MITF inh conf: MITF inhibitors, retest of hits, confirmation, biochemical, AlphaScreen, triplicate; inhibition, % at 2.6 µM; AlphaScreen MITF homodimerization, biotin/His-MITF beads; actives 16% (n = 4,700); shares compounds with MITF inh;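 active = inhibition above a cutoff derived from the DMSO control wells, cut at about 28% in these data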;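 also: inhibitors lower the bead chemiluminescence by keeping MITF from dimerizing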
AlphaScreen DR: AlphaScreen optical interference compounds, dose response, counter-screen, biochemical, HTS; IC50, µM; AlphaScreen optical interference counterscreen, cell-free; actives 6% (n = 480); AID 1259373, 2018; shares compounds with MITF inh; call rule not given here
AS interf ctr: AlphaScreen optical interference compounds, counter-screen for MITF inhibitor project, biochemical, triplicate | shares compounds with MITF inh | LysRS AlphaScreen counterscreen, signal interference | inhibition, % at 2.6 µM | actives 7.6% (n = 4,700) | AID 1259376, 2018;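 active = inhibition above a cutoff derived from the DMSO control wells, cut at about 30% in these data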
A number is an active result; – = inactive; · = no result given. This is a sample that favours compounds with a hit; in the whole collection about 3.5% have one here.

SMILES	GPR151 ag	FBW7 act	TEAD-YAP inh	MITF inh	MITF inh conf	AS interf ctr	others
S=c1[nH]nc(-c2ccccc2)n1-c1ccccc1	–	–	–	–	·	·
O=C(NCCN1CCOCC1)c1cccc(-c2ccccc2)c1	–	–	–	75.5	–	–
COc1cc(CN2CCN(Cc3ccc(C(F)(F)F)cc3)CC2)cc2c1OCO2	–	–	–	61	–	37
O=S(=O)(c1ccc2ccccc2c1)N1CCC(N2CCN(Cc3ccccc3)CC2)CC1	–	–	–	57.4	–	–
O=C(NCc1cccnc1)c1ccc([N+](=O)[O-])cc1Cl	–	–	–	–	·	·
COc1ccc(O)c(C(=O)CC(=O)c2ccccc2Cl)c1	–	–	–	–	·	·
O=C(NCC1CCCO1)c1cc(Br)ccc1Cl (stereo not given)	–	–	–	–	·	·
CC(=O)c1ccc(N2CCN(Cc3ccccc3[N+](=O)[O-])CC2)cc1	–	–	–	51	–	–
COc1ccc(CN2CCN(Cc3ccccc3OC)CC2)c(OC)c1	–	–	–	78	–	–
O=C1CCCN1CCCNc1ccc(Cl)nn1	–	–	–	83.7	–	–
CC1CCN(Cc2nnnn2CCCC(=O)NCCc2cccc(Cl)c2)CC1	–	–	–	65.1	–	–
COc1cc(CN2CCc3nnc(-c4ccccc4)n3CC2)ccc1O	–	–	–	–	·	·
CC1CCCC(N2CCN(Cc3ccc(F)cc3)CC2)C1 (stereo not given)	–	–	–	74.3	–	–
O=C(O)C1CC=CCC1C(=O)Nc1nncs1 (stereo not given)	–	–	–	53	48	–	AlphaScreen DR=–
CCOc1ccccc1OCCN1CCN(c2ccccc2OC)CC1	–	–	–	89	–	–
CCCc1ccc(-c2ccc(C(=O)Nc3nc4ccccc4s3)cc2)nc1	–	–	–	–	·	·
O=C1NC(=S)N/C1=C\c1ccc([N+](=O)[O-])o1	–	–	–	67	67	–	AlphaScreen DR=–
O=C(/C(Br)=C/NCCCn1ccnc1)C(F)(F)F	–	–	–	65	40	99
Fc1ccc(CN2CCC(N3CCOCC3)CC2)cc1	–	–	–	61	–	–
O=C(O)CCN1C(=O)/C(=C\c2cccc(O)c2)SC1=S	–	–	–	–	·	·
Cc1ccc(-c2[nH]ncc2CN2CCN(C)CC2)cc1	–	–	–	69	–	–
C=CCSc1nc2c(c(=O)[nH]1)C(c1cccs1)C1=C(CCCC1=O)N2 (stereo not given)	–	–	–	–	·	·
C/C(=C\CO)CC[C@H](C)CCC[C@H](C)CCCC(C)C	–	–	–	105	–	–
CC(C)NC(=O)c1cccc(NC(=O)Nc2ccc(-c3ncnc4[nH]cc(Cl)c34)cc2)c1	–	–	–	78	88	–	AlphaScreen DR=–
C/C(=N\Nc1nc2ccccc2[nH]1)c1ccccn1	–	–	74.2	105.2	110.3	99.4
SMILES	GPR151 ag	FBW7 act	TEAD-YAP inh	MITF inh	MITF inh conf	AS interf ctr	others
COCCNCCOc1ccc(Cl)cc1C(C)(C)C	–	–	–	73.6	–	–
Cc1ccccc1CN1CCN(Cc2ccco2)CC1	–	–	–	72	–	–
CCOc1ccccc1C(=O)Oc1coc(CSc2nc(C)cs2)cc1=O	–	–	–	–	·	·
Cn1c(SCc2cc(=O)n3c(n2)sc2ccccc23)nnc1C(F)(F)F	–	–	–	60	79	–	AlphaScreen DR=–
O=C(c1ccccc1F)N1CCN(Cc2ccc3c(c2)OCO3)CC1	–	–	–	51.3	–	–
COc1ccc(-c2noc(CN(C)CCOc3ccccc3)n2)c(OC)c1OC	–	–	–	–	·	·
N#CC1=C(N)n2c(s/c(=C\c3ccco3)c2=O)=C(C#N)C1c1ccco1 (stereo not given)	–	–	–	56	42	–	AlphaScreen DR=–
O=C(c1ccccc1[N+](=O)[O-])N1CC2C3C=CC(C3)C2C1 (stereo not given)	–	–	–	–	·	·
Cc1ccccc1Nc1nc(-c2c(C)nc3sccn23)cs1	–	–	–	–	·	·
Clc1ccc(-n2c(-c3ccccc3)ccc2-c2ccccc2)cc1	–	–	–	–	·	·
CCC(=O)NC(c1ccc(Cl)cc1)c1cc(Cl)c2cccnc2c1O (stereo not given)	–	–	–	–	·	·
CN(CCc1ccccn1)Cc1ccc2c(c1)OCO2	–	–	–	63	–	–
CCCN1CCN(CC(=O)NC(C)c2cccc(Cl)c2)CC1 (stereo not given)	–	–	–	92	–	–
Cc1ccc(C(=O)c2cn(CC(=O)Nc3ccc(C(C)C)cc3)c3ccccc3c2=O)cc1	–	–	–	–	·	·
CC1(C)CC2CC(C)(C)N1CCOC(=O)CCC(=O)O2	–	–	–	–	·	·
CC(C)(C)n1nc2c(c1-n1cccc1)CN(C(=O)c1cnccn1)C2	–	–	–	–	·	·
O=c1cc(/C=C/c2ccc(O)cc2)nc2nn[nH]n12	–	–	–	57	39	–	AlphaScreen DR=–
Cc1cc(NC(=O)NC(=O)c2cccc(Cl)c2)n[nH]1	–	–	–	–	·	·
COCCn1c(=S)[nH]c2cc(C(=O)NCc3ccc(C)cc3)ccc2c1=O	–	–	–	62.0	–	–
CC(=O)NCc1nnc2n1CCN(CC=C(C)C)CC2	–	–	–	–	·	·
CCc1cc(I)ccc1NC(=O)COc1ccccc1[N+](=O)[O-]	–	–	–	–	·	·
COC(CNS(=O)(=O)c1ccc(S(=O)(=O)N2CCCCCC2)cc1)OC	–	–	–	–	·	·
Cc1ccc(-c2csc(NC(=O)c3ccccc3NS(=O)(=O)c3ccc(C)cc3)n2)cc1	–	–	–	–	·	·
O=C(Nc1nc2c(s1)CCC2C(=O)NCCCc1ccccc1)c1ccc(F)cc1 (stereo not given)	–	–	–	80	–	–
Cc1cc(C)c(NC(=O)C(C)N2C(=O)c3ccccc3C2=O)c(C)c1 (stereo not given)	–	–	–	–	·	·
COCCSc1nnc(-c2cnccn2)n1C	–	–	–	75	–	–
CC1CCCN(c2nc3c(c(=O)[nH]2)CCN(Cc2ccc(O)cc2)C3)C1 (stereo not given)	–	–	–	–	·	·
Cc1ccc2c(c1)NC(=O)C(CC(=O)Nc1c(F)cc(F)cc1Br)O2 (stereo not given)	–	–	–	–	·	·
COc1ccc(CCN2COc3c(cc(Cl)c4cccnc34)C2)cc1OC	–	–	39	68	94	100
